Measurements taken from PubChem BioAssay AID1233 (SRMLSC, 2008).
Entries with a potency or affinity are not part of this list. Calls of active or inactive are those of the source.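 The calls were made as follows: active = a dose-response curve fit returns a half-maximal inhibitory concentration, extrapolated values included; inactive = the fit returns no such concentration.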

Molecular target: HMG-CoA reductase [Enterococcus faecalis] (UniProt Q9FD70)
Assay: inhibitors of E. faecalis class II HMGR, confirmation, biochemical, Enterococcus faecalis (AID 1233)
Conditions: purified E. faecalis HMGR, NADPH absorbance 340 nm kinetics; series mostly up to 100 µM

| SMILES | outcome |
| --- | --- |
| Cc1[nH]nc2c1C(c1ccsc1)C1=C(CC(C)(C)CC1=O)N2 (stereo not drawn) | inactive |
| CCN1CCCC1CNCC(O)COc1ccc(C(C)(C)C)cc1C (stereo not drawn) | inactive |
| Cc1ccccc1-n1nc(C)c2cc(C(=O)N3CCN(S(=O)(=O)c4ccc(F)cc4)CC3)sc21 | inactive |
| CN(c1ccc(C(=O)N2CCCCC2)cc1)S(=O)(=O)c1ccccc1 | inactive |
| COc1ccc(CNC(=O)COC(=O)[C@H](Cc2c[nH]c3ccccc23)NC(=O)c2cccs2)cc1 | inactive |
| O=C(N/N=C/c1ccc(OC(F)F)cc1OC(F)F)c1cccc(S(=O)(=O)N2CCOCC2)c1 | inactive |
| CCOC(=O)C1CCN(C(=O)c2c(-c3ccccc3)noc2C)CC1 | inactive |
| O=C(NCC1CCCO1)c1ccc(Cl)c(F)c1F (stereo not drawn) | inactive |
| CC(C)CC(O)(CC(C)C)C(=O)NNc1ccccc1 | inactive |
| CC(C)(C)[C@H]1C=C(C(=O)N2CCN(Cc3ccc4c(c3)OCO4)CC2)O[C@@H](OCc2ccc(CO)cc2)C1 | inactive |
| O=C(O)CCC(=O)NC(c1ccccc1)c1ccccc1 | inactive |
| CCC(Sc1ccccn1)C(=O)Nc1cccc([N+](=O)[O-])c1 (stereo not drawn) | inactive |
| [O-]C1=N/[N+](=C/c2ccc(Cl)c(Cl)c2)CC1 | inactive |
| FC(F)(F)c1cnc(Oc2ccc(-c3nnco3)cc2)c(Cl)c1 | inactive |
| COCCNC(=O)C1c2cc(OC)c(OC)cc2C(=O)N(C)C1c1cccnc1 (stereo not drawn) | inactive |
| O=C(O)CCC(=O)NNC(=O)c1ccc(Br)cc1 | inactive |
| COc1cccc(CNC(=O)CCS(=O)(=O)c2cccs2)c1 | inactive |
| COc1ccccc1NC(=S)N1CCCc2ccccc21 | inactive |
